Source: PubChem BioAssay (NCI)
The panel holds about 83,000 compounds, 20% with a hit somewhere; the sample as a whole holds those more often.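 Cells were grown in 96-well plates and exposed to the test compound at a single concentration for 48 hours; results are reported as percent growth, with values below 10 considered active.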 The source made the active and inactive calls.

tested on: HL-60(TB) leukemia; test: NCI-60 one-dose screen, 48 h (100 = growth as untreated, 0 = no growth, -100 = all killed); details: 10 µM unless noted

Structure (SMILES) | growth
Oc1c(Br)c(Br)c(O)c(Br)c1Br | 94.3% (inactive)
COc1cc(-c2nc(N)n(CC(=O)Nc3ccc(/C(C)=N\O)cc3)n2)cc(OC)c1OC | 91.6% (inactive)
COc1ccc(OC)c(Nc2nnc(-c3ccc(Cl)cc3)o2)c1 | 94.8% (inactive)
c1cc2ccc3cc2cc1CNCCOCCNCc1ccc2ccc(cc2c1)CNCCOCCNC3 | 15.9% (inactive)
Cc1cc(CC(C)CC(C)(C)C)n(O)c(=O)c1 (stereo unspecified) (tested in a mixture with another compound) | -27.7% (active)
O=c1cc(C2NNC(=S)N2)c2ccc3ccccc3c2o1 (stereo unspecified) | 102% (inactive)
O=C1c2ccccc2C(=O)c2c(O)c(Cl)cc(O)c21 | 122% (inactive)
NCCNc1ccc2cc(-c3nc4ccccc4[nH]3)c(=O)oc2c1 | 80.1% (inactive)
CC1(O)CCCCCC1 | 92.7% (inactive)
Nc1ccccc1NC(=O)c1ccc(CN2CCC/C(=C\c3ccccn3)C2=O)cc1 | -18% (active)
COc1ccc(/C(C)=C(\c2ccc(Cl)cc2)c2ccc(OCCN3CCCCC3)cc2)cc1 | 32.8% (inactive)
C=CCNc1ccc2c3c(cccc13)C(=O)N(CC=C)C2=O | 102% (inactive)
CCCCN(CCCC)C(=O)CC | 97.3% (inactive)
CN1CCN(c2nc(-c3cccnc3)nc3sc4c(c23)CCCCCC4)CC1 | 87.2% (inactive)
CC(c1ccccc1)N(C)C (stereo unspecified) | 88.5% (inactive)
O=C1/C(=C\c2ccc(F)cc2)CN(C(=O)c2ccc([N+](=O)[O-])cc2)C/C1=C\c1ccc(F)cc1 | 65.1% (inactive)
